CHT PAM: CHT positive allosteric modulators, primary screen, cell-based, membrane potential dye, choline EC20 | High affinity choline transporter 1 (Homo sapiens), Q9GZV3 | CHT-expressing cells; active compounds read high; LV-AA mutant CHT in HEK293 cells | B-score at 10 µM | actives 0.49% (n = 310,000) | AID 488977, 2010;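 active = initial fluorescence not abnormally high and integrated response B-score, plate-corrected, over 3 SD above library mean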
ANO1 block: TMEM16A chloride channel inhibitors, primary screen, cell-based, HTS; Anoctamin-1 (Mus musculus), Q8BHY3; HEK293 TMEM16A/YFP iodide influx fluorescence, ionomycin; normalized B-score (activity score, 25-100; higher = stronger inhibition) at 10 µM; actives 1.2% (n = 310,000); AID 588511, 2011;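 active = ratio plate-corrected score three or more library SD toward inhibition, starting fluorescence score within five deviations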;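 also: score derived from kinetic fluorescence span divided by baseline fluorescence per well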
TMEM16A act: TMEM16A chloride channel activators or potentiators, primary screen, cell-based, HTS. AID 623877, 2012. HEK293 TMEM16A/YFP-H148Q/I152L, iodide quench fluorescence; active compounds read low. B-score at 10 µM. actives 0.3% (n = 340,000);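 active = fluorescence-ratio B-score plate-corrected deviation score at least 3 library SD below zero, with starting fluorescence score within 5 deviations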;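 also: channel opened by trigger with iodide after compound preincubation; score built on the fluorescence ratio of max minus min over baseline; more negative score means more quench and so TMEM16A activation or potentiation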
CHT block: inhibitors of human choline transporter CHT; High affinity choline transporter 1 (Homo sapiens), Q9GZV3; CHT-expressing cells, membrane potential dye, choline response; active compounds read low; B-score at 10 µM; actives 0.86% (n = 310,000);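 active = B-score over 3 SD under the library average, and starting fluorescence ratio not unusually high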;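 also: choline stimulus applied at its EC90 after an EC20 pre-addition; B-score computed on integrated fluorescence ratio after choline addition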
TMEM16A reconf: TMEM16A chloride channel inhibitors, confirmation, cell-based, re-confirmation; shares compounds with ANO1 block; HEK293 TMEM16A/YFP-H148Q, iodide quench fluorescence; ionomycin added to raise cell calcium; inhibition, % at 10 µM; actives 39% (n = 2,300); AID 652189, 2013;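 active = mean duplicate percent inhibition, scaled so buffer wells are 0 and the reference blocker 100, over three buffer SD above buffer mean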
HEK293 Ca mobil: calcium mobilization in TMEM16A/YFP HEK293 cells, confirmation, counter-screen for TMEM16A inhibitor project | shares compounds with ANO1 block | actives 2% (n = 2,300) | calcium response (% of ionomycin), % at 10 µM | Fluo4 calcium mobilization | AID 652231, 2013;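 active = duplicate-averaged calcium signal over 20% of the ionomycin maximum, relative to buffer baseline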;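 also: each well's signal is peak minus trough fluorescence divided by its pre-addition baseline; 0% = buffer wells and 100% = ionomycin wells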
YFP-HEK293 quench: iodide YFP quench changes in parental YFP-HEK293, counter-screen for TMEM16A inhibitor project, cell-based. shares compounds with ANO1 block. ionomycin. YFP ratio F(max-min)/F0 at 10 µM. 2,300 tested, under 10 active. AID 652233, 2013;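 active = yellow fluorescent protein signal ratio exceeding the buffer control mean by over 5 SD of those controls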;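 also: ratio is mean of duplicate wells from kinetic YFP trace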
ClC-1 inh: ClC-1 chloride channel inhibition, selectivity assay for TMEM16A inhibitor project, cell-based, voltage-dependent ClC-1; shares compounds with ANO1 block; CHO ClC-1-YFP, iodide influx fluorescence quench; iodide control reads 0, buffer control 100; ratio percent, % at 10 µM; 2,300 tested, under 10 active;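 active = duplicate-mean ratio percent above the mean of iodide-only control wells, which defines zero, plus 5 of their SD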;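 also: higher percent means stronger block of ClC-1 iodide influx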
* hit, by the source's call. Rows were chosen to be rich in hits. Some 2.3% of all compounds tested hit in one or more screens of this group.

CC(C)C(C)(C#N)NC(=O)CSc1ncnc2sc(-c3ccccc3)cc12 (stereo unspecified) was read as CHT PAM inactive, ANO1 block 25*, TMEM16A act inactive, CHT block inactive, TMEM16A reconf inactive, HEK293 Ca mobil inactive, YFP-HEK293 quench -1.1 and ClC-1 inh -4.
For COc1cc(NC(=O)COc2cc(O)c3c(c2)OC(C)(C)CC3=O)cc(OC)c1OC the results were CHT PAM inactive, ANO1 block 100*, TMEM16A act inactive, CHT block inactive, TMEM16A reconf 20%*, HEK293 Ca mobil inactive, YFP-HEK293 quench -1.3 and ClC-1 inh -30.
Cc1onc(-c2c(Cl)cccc2Cl)c1C(=O)Nc1ccc2c(c1)OCCO2 was read as CHT PAM inactive, ANO1 block 100*, TMEM16A act inactive, CHT block inactive, TMEM16A reconf inactive, HEK293 Ca mobil inactive, YFP-HEK293 quench -1 and ClC-1 inh -15.
CCOc1ccc(N2C(=O)C(CC(=O)Nc3ccc(F)cc3)N(Cc3ccccn3)C2=S)cc1 (stereo unspecified) was read as CHT PAM inactive, ANO1 block inactive, TMEM16A act inactive and CHT block inactive.
`COc1ccc(C(=O)NCC(=O)NCc2ccncc2)cc1` gave TMEM16A act inactive.
`Fc1ccccc1C1c2cccn2CCN1C(=S)Nc1cccc(Br)c1` (stereo unspecified) gave CHT PAM inactive, ANO1 block inactive, TMEM16A act inactive and CHT block inactive.
For Cc1ccccc1COC(=O)c1nn(-c2ccccc2)nc1N the results were CHT PAM inactive, ANO1 block inactive, TMEM16A act inactive and CHT block inactive.
Screening CC(C)(C)C(=O)N1CCN(c2ncccc2C(F)(F)F)CC1 returned CHT PAM inactive, ANO1 block inactive, TMEM16A act inactive and CHT block inactive.
Screening CCN(C(=O)COc1ccc(N(C)S(=O)(=O)c2ccc(NC(C)=O)cc2)cc1)C1CCCCC1 returned TMEM16A act inactive.
`O=C(CN1CCC(C(=O)c2ccc(F)cc2)CC1)Nc1ccc(F)cc1` gave CHT PAM inactive, ANO1 block 100*, TMEM16A act inactive, CHT block inactive, TMEM16A reconf inactive, HEK293 Ca mobil inactive, YFP-HEK293 quench -1 and ClC-1 inh -8.
CCOc1cc(S(=O)(=O)NCc2ccccn2)c(C)cc1C was read as CHT PAM inactive, ANO1 block 100*, CHT block inactive, TMEM16A reconf inactive, HEK293 Ca mobil inactive, YFP-HEK293 quench -1.2 and ClC-1 inh -6.
CN1C(=O)c2ccccc2NC(=O)[C@]12O[C@@H]2c1cccc(O)c1 was read as CHT PAM inactive, ANO1 block inactive, TMEM16A act inactive, CHT block inactive, TMEM16A reconf inactive, HEK293 Ca mobil inactive, YFP-HEK293 quench -0.55 and ClC-1 inh -8.
`COc1ccc2cc(CN(Cc3cccnc3)S(=O)(=O)c3ccccc3)c(=O)[nH]c2c1` gave CHT PAM inactive, ANO1 block 100*, TMEM16A act inactive, CHT block inactive, TMEM16A reconf inactive, HEK293 Ca mobil inactive, YFP-HEK293 quench -0.86 and ClC-1 inh -6.
Cc1ccc(S(=O)(=O)C(C#N)c2nc3ccccc3nc2N2CCC(C)CC2)cc1 (stereo unspecified) was read as TMEM16A act inactive.
